The campaign covered roughly 320,000 compounds. About 22,000 (6.9%) were called active. Not shown: some 27% with an inconclusive outcome. Calls come from the whole dose curve; as a rule, active = well fitted inhibition curve with a large enough effect; inconclusive = small, poorly fitted or top-dose-only effect, or another doubt; inactive = no such curve, though single readings can be large or run the other way. The entries come from a sample that favours actives as a whole. Where a call stands in place of a potency, no number is given.
Potency is the fitted concentration of half-maximal effect.

This assay in a line: Primary qHTS for delayed death inhibitors of the malarial parasite plastid, 96 hour incubation. The conditions noted are these: P. falciparum luciferase reporter growth; series mostly up to 28.7 µM. An outline of the steps: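 Erythrocytes infected with luciferase-expressing P. falciparum were dispensed at 2% hematocrit and 0.05% parasitemia (final), then incubated with compounds 96 hours at 37 C in 5% CO2. Luminescence after detection reagent addition reported growth.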
(In general: In qHTS, concentration-response curves come from the screen itself.)
On to `COc1cc(N2C(=O)CC3(CCCC3)CC2=O)cc(OC)c1OC`, for which the Potency result is “inactive”.
The figure for `COc1cccc2sc(NNC(=O)c3nc4ccccc4s3)nc12` is 9.28 µM (active).
The same measure for `CC(C)(C)NC(=O)NCc1ccco1`: “inactive”; for `COc1ccc(NC(=O)C2=CC(c3ccc(OC)c(OC)c3)=NS(=O)(=O)N2C)cc1`: “inactive”; for `O=C(CSc1ccc(-c2ccc(-n3cccn3)cc2)nn1)Nc1ccc([N+](=O)[O-])cc1`: “inactive”.
As for `CCOC(=O)C1(CCOc2ccccc2)CCN(Cc2cc(OC)cc(OC)c2)CC1`, the Potency entry was “inactive”.
The same measure for `CCOC(=O)CC1(NC(=O)c2cc(COc3cncc(Cl)c3)on2)CCCCC1`: “inactive”.
The same measure for `CCC(C)(C)NC(=O)C(c1ccc(O)cc1)N(Cc1ccco1)C(=O)CCC(=O)Nc1ccccn1` (configuration not stated): “inactive”.
Turning to `CCN1C(=O)[C@H]2[C@@H](c3ccc(SC4CCCCC4)c(OC)c3)N[C@@](Cc3ccccc3)(C(=O)OC)[C@H]2C1=O`, the Potency entry was “inactive”.
For `COc1cccc(C2Nc3cccc4cccc(c34)N2)c1`, the Potency was 7.38 µM (active).
The same measure for `C/C(=N\N(C)C)c1ccc(OCCOc2ccc([N+](=O)[O-])cc2)cc1`: “inactive”.
The same measure for `Cc1ccc(-n2c(C)nnc2SCC(=O)NC2CC2)cc1`: “inactive”.
`CCCCCN(C(=O)CCC(=O)OCC(=O)NCc1ccc(OC)cc1)c1c(N)n(CCCC)c(=O)[nH]c1=O`: the Potency entry was “inactive”.
The same measure for `Cc1nc2ccc(S(=O)(=O)NC(C(=O)N3CCCCCC3)C(C)C)cc2s1` (configuration not stated): “inactive”; for `COc1ccccc1N(C)C(=O)c1cc(S(=O)(=O)N2CCc3ccccc32)cn1C`: “inactive”; for `Cc1cccc(N2CCN(C(=O)c3cccc(S(=O)(=O)N4CCc5ccccc5C4)c3)CC2C)c1` (configuration not stated): 11.7 µM (active).
The entry for `Cc1ccc(S(=O)(=O)NNC(=S)NC(C)(C)C)cc1` is “inactive”.
The same measure for `CC1CN(C2CCCCC2)c2nc3c(c(=O)n(C)c(=O)n3C)n2C1` (configuration not stated): “inactive”.
As for `CC(C)c1nc2cc(C(=O)NC(C)c3cnn(C)c3)ccc2o1` (configuration not stated), the Potency entry is “inactive”.
The entry for `CN(C)C(CNC(=O)c1cccc(S(=O)(=O)Nc2ccc(Br)cc2)c1)c1ccco1` (configuration not stated) is “inactive”; for `O=C(Nc1cccc(Cl)c1)OCc1ccccn1` it is “inactive”.
The figure for `Cn1nccc1C(=O)N1CCCC(C(=O)c2ccc(Oc3ccccc3)cc2)C1` (configuration not stated) is 2.94 µM (active).
The same measure for `CCn1c(COc2ccccc2)nnc1SCC(=O)NCc1ccco1`: “inactive”; for `N#CCC(=O)Nc1ccc(C(=O)OCC(=O)Nc2sc3c(c2C#N)CCCC3)cc1`: “inactive”.
As for `O=C(NCCN1CCOC1=O)C1CCC(=O)N(CCc2ccc(Cl)cc2)C1` (configuration not stated), the Potency result was “inactive”.
The same measure for `COc1ccc(CNC(=O)[C@H](Cc2c[nH]c3ccccc23)NC(C)=O)cc1OC`: “inactive”; for `CC1CCN(CC(=O)Nc2nccs2)CC1`: “inactive”; for `O=C(Nc1ccc2oc(-c3ccc4ccccc4c3)nc2c1)c1cccs1`: 4.65 µM (active).
The entry for `CCOc1ccccc1-c1cc(C(=O)N2CCOCC2)c2ccccc2n1` is “inactive”; for `O=C(COC(=O)c1ccccc1Cl)NC1CCCCCCC1` it is “inactive”.
The entry for `Cc1c(C(N)=O)sc2ncn(CCOc3ccccc3)c(=O)c12` is “inactive”.
For the compound `CN(C)S(=O)(=O)c1cccc(NC(=O)Cc2ccsc2)c1`, the Potency entry is “inactive”.
The entry for `COc1cccc(CNS(=O)(=O)c2cc3c(cc2C)n(C)c(=O)c(=O)n3C)c1` is “inactive”; for `Cc1[nH]c2ccccc2c1C(=O)CSCC(=O)O` it is “inactive”; for `CN(C)c1ccc(N/C=C/C(=O)C(F)(F)F)cc1` it is 6.57 µM (active).
The entry for `COc1ccccc1C(=O)NNC(=O)CCN1C(=O)/C(=C\c2ccccc2)SC1=S` is “inactive”.
The same measure for `CC(C)(CNCC(O)c1ccccc1)N1CCOCC1` (configuration not stated): 5.86 µM (active).
Regarding `CCCc1nnc(SCC(=O)Nc2ccc(C(=O)OCC)cc2)o1`, the Potency was 0.147 µM (active).
The entry for `CC(C)(C)c1ccc(Oc2ccc(N)cc2)cc1` is “inactive”; for `Cc1nc(N)[nH]c(=O)c1Oc1cccc(C(F)(F)F)c1` it is “inactive”; for `C/C(CC(=O)NCc1ccc(Cl)cc1)=N\NC(=O)COc1ccc(C)cc1Br` it is “inactive”.
The same measure for `Cn1c(N)c(C(=O)COC(=O)C23CC4CC(CC(C4)C2)C3)c(=O)n(C)c1=O`: 14.7 µM (active); for `Cc1ccc(S(=O)(=O)N2CCCCC2)cc1C(=O)N(C)CC(=O)Nc1cccc(F)c1`: “inactive”.
Turning to `Cc1cccc(NC(=O)c2cccc(C(F)(F)F)c2)c1`, the Potency result was “inactive”.
The entry for `COc1cccc(CNC(=O)C2CCCN(c3ncnc4c3nc3n4CCCCC3)C2)c1` (configuration not stated) is “inactive”; for `Nc1nc(NCc2ccccc2)n(-c2ccccc2)n1` it is “inactive”; for `Cc1cc(OC(C)C(=O)Nc2ccc(S(=O)(=O)Nc3onc(C)c3C)cc2)cc(C)c1Cl` (configuration not stated) it is 8.28 µM (active).
The same measure for `COc1ccc(-c2nc3n(c(=O)c2C#N)CCS3)c(OC)c1`: “inactive”; for `COc1ccc2oc(C(=O)NCc3ccco3)c(C)c2c1`: “inactive”.
The entry for `COc1ccc(C(CNC(=O)c2ccc(NS(=O)(=O)c3ccc(F)c(C)c3)cc2)N(C)C)cc1` (configuration not stated) is “inactive”.
Regarding `COc1ccc(-n2nc(C(=O)NCC(=O)N3CCC(C(N)=O)CC3)c3ccccc3c2=O)cc1OC`, the Potency entry is “inactive”.
The same measure for `CS(=O)(=O)N(CC(=O)N1CCCC1)Cc1ccccc1`: “inactive”; for `Cc1cc(S(=O)(=O)N2CCOCC2)ccc1OCC(=O)N1CCOCC1`: “inactive”.
The figure for `Cc1ccc(NC(=O)Nc2ccccc2)c(Br)c1` is 7.38 µM (active); for `Cc1[nH]nc(-c2ccc(OCc3cnn(-c4ccccc4)c3)cc2O)c1Oc1ccc(Cl)cc1` it is 13.1 µM (active); for `O=C(Cc1ccc(-n2c(=O)[nH]c3ccccc3c2=O)cc1)N1CCN(c2cccc(Cl)c2)CC1` it is “inactive”.
The figure for `CCN(CC)C(=O)CC1(c2ccccc2OC)CCOC(C(C)C)C1` (configuration not stated) is 11.7 µM (active).
For `CCn1c(-c2ccncc2)n[nH]c1=S`, the Potency entry was “inactive”.
Take `COc1ccc([N+](=O)[O-])cc1-c1nc2ccccc2nc1-c1ccccc1`: the Potency result was “inactive”.
The same measure for `COc1ccc(OC)c(-c2csc(-c3cccs3)n2)c1`: “inactive”.
For the compound `O=C(CSCc1ccccc1)Nc1ccccc1`, the Potency result is “inactive”.
The entry for `O=C(COC(=O)c1cc(S(=O)(=O)N2CCOCC2)ccc1Cl)NCCc1ccccc1` is “inactive”.
The same measure for `O=C1/C(=C/c2ccc3c(c2)OCO3)Oc2cc(OCC(=O)N3CC(O)C[C@H]3C(=O)O)ccc21` (some centres not stated): “inactive”; for `CCOC(=O)CSc1nnc(NC(=O)C2CC(=O)N(c3ccc(F)cc3)C2)s1` (configuration not stated): 14.7 µM (active).
The entry for `COc1cc(C(C)=O)ccc1OC(C)C(=O)Nc1ccc(S(=O)(=O)N2CCCC2)cc1` (configuration not stated) is “inactive”.
With `COc1cc(NC(=S)N2CCCC(C)C2)c(OC)cc1Cl` (configuration not stated), the Potency result is “inactive”.
The entry for `Nc1cc(N)nc(SCc2ccc(Cl)cc2)n1` is “inactive”.
